High-throughput results as filed in PubChem.
Most compounds without a hit are left out; they make up all but 1.3% or so of the library.
TRPV1 ag – activates the human vanilloid receptor TRPV1. Q8NER1. 320,000 tested, 0.19% active. activation, % at 8.33 µM. AID 540275. TRPV1-expressing cells, Fluo-8 calcium influx, agonist mode; in the data active = activation above about 80%; inconclusive = between about 30% and that limit; also: 0% is about no effect
Target sequence (Q8NER1 whole entry, looked up): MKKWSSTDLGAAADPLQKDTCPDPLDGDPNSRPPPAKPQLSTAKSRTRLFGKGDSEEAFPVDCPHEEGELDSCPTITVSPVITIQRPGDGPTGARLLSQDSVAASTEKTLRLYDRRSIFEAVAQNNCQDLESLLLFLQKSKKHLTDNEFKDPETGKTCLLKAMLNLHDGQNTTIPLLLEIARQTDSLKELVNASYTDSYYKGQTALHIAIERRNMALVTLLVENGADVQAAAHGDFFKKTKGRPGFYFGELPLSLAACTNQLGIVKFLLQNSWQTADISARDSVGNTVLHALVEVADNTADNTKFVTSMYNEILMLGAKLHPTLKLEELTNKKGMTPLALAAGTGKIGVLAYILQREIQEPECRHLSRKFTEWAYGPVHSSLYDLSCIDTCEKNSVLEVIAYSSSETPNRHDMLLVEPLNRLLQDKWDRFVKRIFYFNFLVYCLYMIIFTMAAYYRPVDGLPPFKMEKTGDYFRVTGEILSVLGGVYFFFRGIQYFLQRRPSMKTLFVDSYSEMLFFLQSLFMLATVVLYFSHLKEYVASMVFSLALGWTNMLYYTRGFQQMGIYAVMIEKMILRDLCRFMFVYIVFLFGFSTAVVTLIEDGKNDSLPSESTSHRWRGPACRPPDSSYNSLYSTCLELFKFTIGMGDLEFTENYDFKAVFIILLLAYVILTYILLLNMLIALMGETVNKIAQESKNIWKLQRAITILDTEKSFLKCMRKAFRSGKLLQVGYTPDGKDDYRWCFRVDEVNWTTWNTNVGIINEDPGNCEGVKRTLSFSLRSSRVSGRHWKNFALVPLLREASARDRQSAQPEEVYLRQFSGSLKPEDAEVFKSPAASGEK
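Fluo-8 calcium influx in TRPV1-expressing cells, kinetic read (ex 480/em 520 nm). Compound added and read 3 min for agonist activity, followed by capsaicin at EC20 final and 2 min further read for enhancement.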
TRPV1 potentiator – human TRPV1 potentiation; 320,000 tested, 0.02% active; TRPV1-expressing cells, Fluo-8 calcium influx, capsaicin EC20 potentiation; Q8NER1; potentiation, % at 8.33 µM; AID 540277; in the data active = potentiation above about 80%; inconclusive = between about 30% and that limit; also: 0% is about no effect
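Cells expressing TRPV1 were dye-loaded with Fluo-8 and read kinetically: 10 s baseline, 3 min after compound (agonist portion), then 2 min after EC20 capsaicin (allosteric enhancer portion). Calcium-bound dye fluorescence at 480/520 nm.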
KCNH2 WT inh – KCNH2 (human, wildtype) channel inhibition; U2OS, BacMam KCNH2, thallium flux FluxOr; stronger effect = lower value; activity change, % at 1.84 µM; 340,000 tested, 0.37% active; AID 720551;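 active = maximum activity change below -70%; inconclusive = maximum activity change between -70% and -50%; inactive = maximum activity change above -50%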; also: % is scaled to controls: 0 for no effect and ±100 for the full control effect
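U2OS cells transduced with wild-type KCNH2 virus are loaded with FluxOr dye for 45 min, and thallium flux is measured in kinetic reads before and after stimulation buffer. Rate constants are normalized to DMSO controls.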
KCNH2 3.1 block – inhibitors of human KCNH2 3.1 potassium channel isoform. U2OS KCNH2 3.1, thallium flux FluxOr; stronger effect = lower value. activity change, % (tested at about 1.8 µM). 340,000 tested, 0.95% active. AID 720553;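 active = maximum activity change below -70%; inconclusive = maximum activity change from -70% to -50%; inactive = maximum activity change above -50%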;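 also: thallium influx rate constant from kinetic fluorescence after stimulation buffer; % is scaled to controls: 0 for no effect and ±100 for the full control effect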
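Measured as rate of thallium-driven FluxOr signal in transduced U2OS cells carrying the 3.1 channel, read kinetically for 2 min upon stimulation; values are rate constants scaled to DMSO control wells.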
TRPML1 ag – human mucolipin-1 channel agonism; activation, % (test concentration not listed); TRPML1-expressing cells, Ca2+ dye fluorescence, FDSS; AID 624414; 410,000 tested, 0.12% active; Q9GZU1; in the data active = activation above about 50%; inconclusive = mostly about 30% to 49%; also: 0% is about no effect
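Calcium fluorescence on an FDSS kinetic reader gave the read-out. Tet-induced TRPML1-DL cells were plated overnight, dye-loaded (Ca8 with quencher, 45-90 min, room temperature, dark), then read 110 s after compound addition, and again 110 s after 4uM final 54-4 (EC80).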
TRPML1 inh – human mucolipin-1 channel inhibition | TRPML1-inducible cells, Ca2+ dye fluorescence, FDSS; stronger effect = lower value; inhibition of EC80 agonist-evoked calcium signal | 390,000 tested, 0.02% active | activity change, negative = inhibition, % (concentration not given with the values) | AID 624415 | Q9GZU1; in the data active = activity change below about -50%; inconclusive = between about -30% and that limit;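 also: stimulus is agonist 54-4 at its EC80 concentration; % is scaled to controls: 0 for no effect and ±100 for the full control effect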
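Tet-induced TRPML1-DL cells loaded with Ca8 no-wash calcium dye were read kinetically on FDSS. Compound addition was followed by EC80 agonist 54-4 (4 uM final); inhibition was read over 110 s.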
* hit, by the source's call; i = inactive; ? = inconclusive; . = no result given.

SMILES	TRPV1 ag	TRPV1 potentiator	KCNH2 WT inh	KCNH2 3.1 block	TRPML1 ag	TRPML1 inh
COc1ccc(CCNC(=O)COC(=O)C23CC4CC(CC(Br)(C4)C2)C3)cc1	26	-15	-88*	-18	1	16
O=C(/C=C\c1cn(-c2ccccc2)nc1-c1ccc2c(c1)OCCO2)N1CCOCC1	115*	-14	.	-4	2	-19
Clc1ccc(-n2c(Cc3ccccc3)nnc2SCc2nc(-c3cccs3)no2)cc1	.	.	.	.	1	-5
COc1ccc(-c2[nH]c(-c3cccc(OC)c3)nc2SCC(=O)NCc2ccco2)cc1	?	-12	-11	-105*	-1	6
O=C(CCCN1C(=O)c2ccccc2C1=O)NCCCn1ccnc1	-7	-2	13	8	4	-3
O=C(CN1CCN(Cc2ccc3c(c2)OCO3)CC1)Nc1ccc(F)cc1	27	-48	-15	-84*	4	16
COc1ccc(NC(=O)C2(c3ccc(NC(=O)c4ccc(C)cc4)cc3)CCCC2)cc1	1	-6	-9	13	3	0
Cc1ccc(NC(=O)C2CCN(C(=O)c3ccco3)CC2)cc1	4	17	-20	-85*	0	8
CCn1ccnc1CN1CCC(CO)(CCOc2ccccc2)CC1	4	6	12	-7	-1	-11
Oc1ccc(Br)cc1/C=N/n1c(-c2ccccc2)n[nH]c1=S	-5	?	-4	2	.	.
Cn1c(=O)c(NC2CCCCC2)c2c3c(cccc31)C(=O)c1ccccc1-2	89*	15	-4	6	100*	?
COc1ccc(Cc2noc(CN3CCN(C4CCc5ccccc5C4)CC3)n2)cc1OC (configuration not stated)	?	-9	5	-7	0	11
Cc1cc2oc(=O)cc(CN3CCN(C/C=C/c4ccccc4)CC3)c2cc1O	-2	11	.	.	.	.
CC[N+]1(CC(=O)c2ccc(Cl)cc2)CCCCC1	.	.	.	.	0	.
COc1ccc2c(c1)C=C(CN1CCN(Cc3ccccc3C)C(CCO)C1)CO2 (configuration not stated)	6	-2	6	-28	0	-4
O=C(NCc1ccco1)c1cc(NS(=O)(=O)c2cccc([N+](=O)[O-])c2)ccc1O	3	0	-152*	-198*	0	19
Cc1ccc(CN2CCC(c3nc4ccc(Cl)cc4[nH]3)CC2)cc1	-3	-10	-132*	-93*	3	-1
CCN(CC)c1ccc2cc(C(N)=O)c(=N)oc2c1	?	-11	-4	-10	56*	-7
COc1cc2c(C(=O)N3CCOCC3)c(CSc3ccccc3)n(C)c2cc1Br	?	102*	-1	16	6	74
C/C=C/c1ccc(OCC(O)CN(C)Cc2ccc(SC)cc2)c(OC)c1 (configuration not stated)	0	6	?	-112*	2	5
CN1C(=O)c2ccccc2Sc2ccc(NC(=O)NCc3cccc(Cl)c3)cc21	.	.	.	.	0	-9
CCc1ccc(Nc2cc(C(=O)NCCCN3CCOCC3)c3ccccc3n2)cc1	-1	?	20	-74*	0	-7
O=[N+]([O-])c1ccc(N2CCN(c3ccc([N+](=O)[O-])cc3CO)CC2)c(CO)c1	3	6	?	-89*	0	1
COc1ccccc1Nc1ncnc2c1cnn2-c1cccc(C)c1	85*	5	13	-3	0	0
O=C(COc1ccccc1C(=O)Nc1ccccc1)Nc1cccc(Cl)c1	.	.	.	.	0	.
SMILES	TRPV1 ag	TRPV1 potentiator	KCNH2 WT inh	KCNH2 3.1 block	TRPML1 ag	TRPML1 inh
CC(C)(C)NC1=NCCNC(c2ccccc2)=C1	.	.	-88*	-2	0	8
CNc1nc(Cl)c(SC)c(NC2CCCCC2)n1	17	-8	-13	.	0	15
Cn1cc(CNCc2cnc3ccccn23)c(-c2ccc(Oc3ccccc3)cc2)n1	0	5	i	-207*	0	36
Cc1cc(N2CCCC2)c(F)cc1/C=C\[N+](=O)[O-]	-6	28	-9	-16	52*	-3
CC(C)c1ccc(NC(=O)CSc2nc3ccsc3c(=O)n2Cc2ccc(C(=O)O)cc2)cc1	-2	8	-5	-2	0	3
O=C1NC[C@H](Cc2ccccc2)N(CC2CCN(CCc3ccccc3)CC2)C1=O	.	.	7	-8	0	-4
OCC1(CCOc2ccccc2)CCN(Cc2cc(Cl)ccc2O)CC1	-1	-1	5	4	0	-4
CN(C)c1ccc(/C=C(/NC(=O)c2ccccc2)C(=O)NCCCn2ccnc2)cc1	-5	12	25	5	8	-5
Cc1ccccc1OCC(=O)Nc1cc(C)c(O)c(-c2nc3ccccc3o2)c1	.	.	.	.	0	.
Cc1ccc(OCC(=O)Nc2sc3c(c2C#N)CC(C)(C)NC3(C)C)cc1	1	-2	12	-4	-1	4
C[C@H]1CN(C2CCCCC2)C(=O)[C@@H]1CC(=O)Nc1ccccc1	.	.	-1	16	.	.
Cc1ccc(C(=O)CSc2nnc(COc3ccccc3)o2)cc1	27	-13	9	-10	3	11
CCOC(=O)c1oc2ccccc2c1COC(=O)CNC(=O)c1cccc(C)c1	0	0	-1	-80*	0	2
NS(=O)(=O)c1ccc(CNC(=O)c2cc(-c3ccccc3)nc3ccccc23)cc1	28	-3	0	-7	0	3
COc1ccccc1CNCC(=O)NCc1ccc(C)cc1	3	-9	-2	-71*	0	-16
O=C(C1=C(O)C(=O)N(CCc2ccccc2)C1c1cccs1)c1ccco1 (configuration not stated)	-3	0	-1	-124*	3	-10
CC1CC(C)CN(CC(=O)Nc2ccc3c(c2)OCCO3)C1 (configuration not stated)	2	11	-113*	-139*	-1	5
CCN(CC)c1ccc2cc(-c3nnc(-c4ccncc4)o3)c(=O)oc2c1	107*	?	-93*	?	116*	?
CN(C)S(=O)(=O)c1ccc(S(=O)(=O)N(Cc2ccco2)Cc2ccccc2Cl)cc1	4	-16	3	-12	64*	-18
Cc1ccc(Cn2c(SCC(=O)Nc3cc(C)on3)nc3ccccc3c2=O)cc1	-1	27	-2	-97*	-1	-7
